Data on 19 compounds can be found in PubChem BioAssay (NCATS).

In experiment [1] the target is Pyruvate kinase (Leishmania mexicana) (UniProt Q27686). Kind of experiment: qHTS Validation Assay for Inhibitors of Leishmania Mexicana Pyruvate Kinase (AID 945). Summed up:
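Substrate mix (0.5 mM PEP, 0.1 mM ADP, 7 mM MgCl2, 50 mM KCl, pH 7.2 imidazole) received compound by pin tool, then 0.2 nM LmPYK E451W. After 1 h at room temperature, PKLight was added and luminescence measured.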
On the technique in general: Quantitative high-throughput screening tests each substance at several concentrations.

Experiment [2] in a line: MultiTox-Fluor Cytotoxicity Assay - LYMP1-001 - Dead Cells (AID 946). Summed up: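 AC50 from Hill fit of concentration-response; data normalized to DMSO (basal) and 15 uM tetraoctylammonium bromide (100%). LYMP1-001 lymphoblastoid cells, 2500/well, 16 hr compound at 37 C; dead-cell protease fluorescence, Ex/Em 485/520.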
Experiment [3] can be described thus: MultiTox-Fluor Cytotoxicity Assay - LYMP1-001 - Live Cells (AID 947).
Experiment [4] has as its target Pyruvate kinase PKM (Homo sapiens) (UniProt P14618). In words: qHTS Assay for Activators of Human Muscle Pyruvate Kinase (AID 954; active = well fitted curve in the direction sought with a large enough effect, not every such curve was filed as active). The procedure, abridged: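 A coupled luminescent readout tracked ATP made from ADP by purified PKM2. Final conditions included 0.1 nM enzyme, PEP and ADP at 0.5 and 0.1 mM, pH 7.2 imidazole buffer with BSA, and a one-hour room-temperature reaction.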

A short description of experiment [5]: MultiTox-Fluor Cytotoxicity Assay - LYMP1-002 - Live Cells (AID 955).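 Also: cells exposed to compound for 16 hours.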 Summed up: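 In this qHTS viability format, lymphoblastoid cells (LYMP1-002, human) received compound for 16 hr at 37 C. Fluorogenic GF-AFC cleavage by viable cells was detected at 405/510 nm after 1 h at room temperature.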

Inconclusive results are not listed. A call without a number means that no potency is given here. Calls of active or inactive are those of the source. Unless noted, calls follow the shape of the dose curve; as a rule, active = well fitted curve in the direction sought with a large enough effect; inconclusive = small, poorly fitted or top-dose-only effect, or another doubt; inactive = no such curve, though single readings can be large; an effect the other way counts as inactive or inconclusive.

Sequence of Pyruvate kinase PKM (Homo sapiens) (P14618 whole entry, looked up): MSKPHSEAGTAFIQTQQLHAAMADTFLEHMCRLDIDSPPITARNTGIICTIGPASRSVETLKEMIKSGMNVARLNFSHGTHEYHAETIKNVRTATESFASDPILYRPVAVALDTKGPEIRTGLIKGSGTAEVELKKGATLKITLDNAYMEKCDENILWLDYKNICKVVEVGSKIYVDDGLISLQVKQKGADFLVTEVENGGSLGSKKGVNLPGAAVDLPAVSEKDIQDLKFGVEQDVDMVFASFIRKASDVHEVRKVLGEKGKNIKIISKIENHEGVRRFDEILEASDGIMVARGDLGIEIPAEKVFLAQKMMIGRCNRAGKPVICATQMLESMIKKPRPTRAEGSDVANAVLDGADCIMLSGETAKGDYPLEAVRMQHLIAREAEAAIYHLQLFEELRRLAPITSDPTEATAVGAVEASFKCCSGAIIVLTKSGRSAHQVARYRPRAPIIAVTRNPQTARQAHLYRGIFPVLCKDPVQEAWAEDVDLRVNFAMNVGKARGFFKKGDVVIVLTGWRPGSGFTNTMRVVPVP
Sequence of Pyruvate kinase (Leishmania mexicana) (Q27686 2-499 E452W): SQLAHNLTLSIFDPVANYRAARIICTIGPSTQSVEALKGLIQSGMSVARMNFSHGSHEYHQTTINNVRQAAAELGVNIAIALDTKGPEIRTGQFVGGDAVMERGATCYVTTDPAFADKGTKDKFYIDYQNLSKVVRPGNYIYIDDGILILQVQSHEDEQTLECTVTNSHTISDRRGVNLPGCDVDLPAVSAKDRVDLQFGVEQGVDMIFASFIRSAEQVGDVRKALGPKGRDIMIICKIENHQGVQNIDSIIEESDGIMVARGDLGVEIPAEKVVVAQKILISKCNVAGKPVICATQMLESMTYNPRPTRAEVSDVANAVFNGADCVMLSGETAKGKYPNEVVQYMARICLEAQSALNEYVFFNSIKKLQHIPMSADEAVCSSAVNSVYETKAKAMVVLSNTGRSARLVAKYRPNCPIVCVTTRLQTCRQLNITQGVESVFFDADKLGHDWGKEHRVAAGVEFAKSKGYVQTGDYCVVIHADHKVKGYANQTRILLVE

Take `Oc1ccccc1O`: the Potency result in experiment [1], in experiment [2], in experiment [3] and in experiment [5] was “inactive” in each case. Further, the outcome in experiment [4] was inactive.
Turning to `COc1cccc(C(=O)NCCN2CCN(c3ccc(Cl)cc3)CC2)c1`, the Potency result in experiment [1] was “inactive”. Moreover, the compound was called inactive in experiment [4].
For `COc1ccccc1N1CCN(CCCCNS(=O)(=O)c2cccc3c(N(C)C)cccc23)CC1`, the Potency entry in experiment [1] was “inactive”. Also, the outcome in experiment [4] was inactive.
Consider `O=c1[nH]c2cc(Cl)c(Cl)cc2[nH]c1=O`, for which the Potency entry in experiment [1] is “inactive”. The outcome in experiment [4] was inactive.
`CC(C)NC[C@H](O)COc1cccc2[nH]ccc12`: the Potency entry in experiment [1] is “inactive”. Besides, the outcome in experiment [4] was inactive.
For the compound `O=c1[nH]c2cc(C(F)(F)F)ccc2n1-c1cc(C(F)(F)F)ccc1O`, the Potency entry in experiment [1] is “inactive”. For the same compound, in experiment [4], the compound was called inactive.
With `O=C(O)[C@@H]1C[C@@H](C(=O)O)N1`, in experiment [1], the Potency entry is “inactive”. Moreover, the call in experiment [4] was inactive.
Turning to `NCCCCCCCCCCN`, the Potency result in experiment [1] was “inactive”. Also, in experiment [4], the call was inactive.
As to `NC(=O)C(=O)O`, the Potency entry in experiment [1] was “inactive”. In addition, the compound was classed as inactive in experiment [4].
Consider `O=C(O)c1cc(=O)c2c(Cl)cc(Cl)cc2[nH]1`, for which the Potency result in experiment [1] was “inactive”. Also, in experiment [4], the compound was called inactive.
Take `C[N+](C)(CCCCCC[N+](C)(C)CCCN1C(=O)c2cccc3cccc(c23)C1=O)CCCN1C(=O)c2cccc3cccc(c23)C1=O`: the Potency result in experiment [1] is “inactive”. For the same compound, the compound was classed as inactive in experiment [4].
Regarding `Cn1c(=O)c2[nH]c(-c3ccccc3)nc2n(C)c1=O`, the Potency result in experiment [1] is “inactive”. Moreover, the outcome in experiment [4] was inactive.
As for `NCCCCC(=O)O`, in experiment [1], the Potency result was “inactive”. Further, the result in experiment [4] was inactive.
`C[N+]1(C)CCC(OC(=O)C(c2ccccc2)c2ccccc2)CC1`: the Potency entry in experiment [1] was “inactive”. The compound was called inactive in experiment [4].
`Cn1cc(C2=C(c3ccc(Cl)cc3Cl)C(=O)NC2=O)c2ccccc21`: the Potency entry in experiment [1] was “inactive”. For the same compound, the result in experiment [4] was inactive.
For the compound `O=C1C(SCCO)=C(SCCO)C(=O)c2ccccc21`, the Potency result in experiment [1] is “inactive”. In experiment [4], the call was inactive.
`c1ccc(-c2ccccn2)nc1`: the Potency result in experiment [1] was “inactive”. For the same compound, the compound was called inactive in experiment [4].
For the compound `NO`, in experiment [1], the Potency result is “inactive”. For the same compound, in experiment [4], the compound was classed as inactive.
With `CC(=O)SCC[N+](C)(C)C`, the Potency entry in experiment [1] is “inactive”. Besides, the result in experiment [4] was inactive.
